Screening data as filed in PubChem BioAssay.
DRD3 antagonist = qHTS of D3 Dopamine Receptor Antagonist: qHTS; D(3) dopamine receptor (Homo sapiens), P35462; D3R cells, DiscoveRx beta-arrestin luminescence, antagonist mode; active compounds read low; max response, negative = inhibition, %; 360,000 tested, 2.5% active; in the data active = max response below about -50%; inconclusive = no clear call, values can overlap the other calls; also: % is scaled to controls: 0 for no effect and ±100 for the full control effect
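Cells expressing the human receptor were seeded at 1500 cells/well, incubated overnight at 37 degrees C in 5% CO2, then exposed to library compounds with dopamine controls for 90 minutes at 37 degrees C before luminescent detection.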
IL1B secr inh = qHTS for Inhibitors of Inflammasome Signaling: IL-1-beta AlphaLISA Primary Screen | THP-1 LPS/ATP IL-1B secretion, AlphaLISA, 16 h; active compounds read low | activity change, % at 57.5 µM | 360,000 tested, 4.7% active | AID 743279, 2014; in the data active = activity change below about -50%; inconclusive = mostly about -30% to -49%; also: % is scaled to controls: 0 for no effect and ±100 for the full control effect
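THP-1 cells pretreated 1 hr with compounds (up to 57.5 uM final), then stimulated with LPS (250 ng/mL final) plus ATP (1.25 mM final); secreted IL-1B measured by AlphaLISA after 16 hr, decreased signal indicating inhibition.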
ClpP mod = qHTS Assay for Activators of ClpP; 340,000 tested, 1.9% active; purified B. subtilis ClpP, FRET peptide cleavage, 20 min; Potency, µM (top dose mostly 57.5 µM), without a hit: at the highest dose activity change, negative = active; ATP-dependent Clp protease proteolytic subunit (Bacillus subtilis (strain 168)), P80244; active = well fitted falling curve with a large enough effect; inconclusive = small, poorly fitted or top-dose-only effect; inactive = no such curve, though single readings can be large or run the other way; also: potency is read from the fitted curve at half-maximal effect; the source files actives as falling curves though it sought activators and does not explain the sign; nearly all actives have a fitted effect of over 65% in size
Target sequence (P80244 whole entry, looked up): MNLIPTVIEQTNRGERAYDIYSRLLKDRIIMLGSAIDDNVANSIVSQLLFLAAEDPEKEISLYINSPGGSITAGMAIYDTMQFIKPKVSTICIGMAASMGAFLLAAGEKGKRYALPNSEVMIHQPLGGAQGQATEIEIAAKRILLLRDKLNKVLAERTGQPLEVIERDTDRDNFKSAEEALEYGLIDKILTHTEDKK
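Buffer: 100 mM Tris/HCl pH8, 100 mM KCl, 0.05% low protease BSA, 2.5% glycerol, 0.01% Tween-20. ClpP 10 microg/mL final; 20 min RT; delta FRET normalized to ADEP and DMSO controls.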
TDP1 cell noCPT = qHTS for Inhibitors of human tyrosyl-DNA phosphodiesterase 1 (TDP1): qHTS in cells in absence of CPT; DT40 Tdp1-/- hTDP1 cells, no CPT, ATP luminescence, 48 h; Potency, µM (series often up to 46.2 µM), inactives show at the highest dose activity change, negative = growth inhibition, usual class: inhibitors; 420,000 tested, 15% active; AID 686978, 2013; also: potency is read from the fitted curve at half-maximal effect; % is scaled to controls: 0 for no effect and ±100 for the full control effect; nearly all actives have a fitted effect of over 55% in size
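DT40 Tdp1-/-;hTDP1 cells, no CPT (DMSO vehicle only), 400 cells/well; compounds pin-transferred; ≥48 hr, 37 °C; CellTiter-Glo 30 min RT dark, luminescence read.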
DT40 TDP1 CPT = qHTS for Inhibitors of human tyrosyl-DNA phosphodiesterase 1 (TDP1): qHTS in cells in presence of CPT; 420,000 tested, 12% active; chicken DT40 Tdp1-/-;hTDP1 cells + 20 nM CPT, ATP luminescence, 48 h; Potency, µM (doses to about 46.2 µM), for inactives: at the top dose activity change, negative = growth inhibition, hits mostly inhibitors; also: potency is read from the fitted curve at half-maximal effect; % is scaled to controls: 0 for no effect and ±100 for the full control effect; nearly all actives have a fitted effect of over 55% in size
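Chicken DT40 Tdp1-/- cells complemented with human TDP1, 400 cells/well, exposed to compounds plus 20 nM camptothecin for at least 48 h at 37 C; viability read as ATP content by CellTiter-Glo luminescence.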
D3 ag = qHTS of D3 Dopamine Receptor Agonist: qHTS; max activation, %; D3R DiscoveRx beta-arrestin cells, luminescence, 90 min; D(3) dopamine receptor (Homo sapiens), P35462; 410,000 tested, 0.58% active; in the data active = max activation above about 30%; also: 0% is about no effect
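Agonist-mode cell screen: cells plated at 1500/well and incubated overnight at 37 °C, then exposed to library compounds for 90 min at 37 °C. Detection reagent was added for 30–60 min at room temperature, and luminescence was read.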
* marks the source's active call; other numbers are inactive results; ? = inconclusive; . = no result given. Sampled rows, rich in hits. Any-hit rate of the full collection: about 21%. Unless noted, calls follow the shape of the dose curve; as a rule, active = well fitted inhibition curve with a large enough effect; inconclusive = small, poorly fitted or top-dose-only effect; inactive = flat fitted curve, though single readings scatter.

SMILES	DRD3 antagonist	IL1B secr inh	ClpP mod	TDP1 cell noCPT	DT40 TDP1 CPT	D3 ag
COc1ccc(C(=O)N(C)CCCC2CCCC2)cc1OC1CCN(C(C)C)CC1	-29	?	0%	?	?	-18
COc1ccc(NC(=O)N(C)C[C@H]2Oc3ccc(NC(=O)Nc4c(C)noc4C)cc3C(=O)N([C@H](C)CO)C[C@@H]2C)cc1	0	11	-1%	-4%	2%	13
CS(=O)(=O)c1ccc([C@@H](O)[C@@H](COC(=O)CN)NC(=O)C(Cl)Cl)cc1	.	.	.	3.8µM*	6.7µM*	6
COc1ccc(Cc2c(-c3ccc(OC)c(OC)c3)nc3ccc(C)cn23)c(C)c1	?	-6	5%	16µM*	?	-10
O=C(Nc1ccc(Oc2cccnc2)cc1)c1cccc([N+](=O)[O-])c1	-15	-56*	-7%	?	?	1
Cc1ccc(-c2cn3c(n2)sc2cc(C(=O)NC4CCCCC4)ccc23)cc1	.	.	?	4.6µM*	4.1µM*	-3
CC(C)(C)C1CCNC(=O)CC1 (configuration not stated)	6	3	0%	1%	-7%	0
CC(C)(C)OC(=O)N1CCN(C(=O)c2ncn(Cc3ccccc3)c2C(=O)N2CCN(C(=O)OC(C)(C)C)CC2)CC1	-2	-4	1%	13%	13%	12
Cc1cc(C)c(NC(=O)CSc2cn(CC(=O)N3CCOCC3)c3ccccc23)c(C)c1	.	.	-2%	-27%	-10%	1
O=C1NCCN(Cc2ccc(Cl)c(F)c2)C1CC(=O)N1CCCCO1 (configuration not stated)	26	-11	-4%	-23%	-11%	2
COc1ccc(-c2cnc3c(NC=O)cc(-c4ccccc4OC)cn23)cc1OC	6	32	?	0.0073µM*	0.029µM*	2
COc1ccc(C(=O)N(C)Cc2ccccn2)cc1OC1CCN(C(C)C)CC1	-9	12	28µM*	-27%	11%	-9
O=C(O)CCc1c(C(=O)O)[nH]c2ccccc12	11	24	-10%	0%	1%	-9
O=C(Nc1ccc2oc(-c3ccc(Cl)c(Cl)c3)nc2c1)c1ncn[nH]1	-3	10	1%	5.2µM*	5.2µM*	-2
CC[C@@H](C)[C@@H]1CN([C@@H](CN2CCC[C@H]2CN2C(N)=NC[C@H]2CC(C)C)C(C)C)C(=N)N1CCc1ccc(Cl)c(Cl)c1	-7	-60*	-1%	?	?	-7
Cn1c(SCC(=O)N2CCN(c3ccccc3)CC2)nnc1-c1ccccc1	-8	12	-1%	-16%	-8%	-2
Cc1cc(C(=O)C(C)Sc2cccc[n+]2[O-])c(C)n1-c1ccc(Cl)cc1 (configuration not stated)	-2	-101*	-3%	2.9µM*	2.9µM*	-2
Cc1ccc(C2(C)NC(=O)N(CC(=O)N3c4ccccc4NC(=O)CC3C)C2=O)cc1 (configuration not stated)	9	4	-1%	20%	-18%	-1
